Test results: PubChem BioAssay (Tox21)
Records with an inconclusive call do not appear. Activity calls are given as the source filed them. Unless noted, the call rests on the fitted dose curve.

How the values were obtained:
[1] = Nuclear factor erythroid 2-related factor 2/antioxidant responsive element (Nrf2/ARE) small molecule agonists: qHTS cell viability counter screen in human keratinocytes (AID 1919968; active means well fitted curve in the direction sought with a large enough effect in the repeat runs; an effect the other way counts as inactive or inconclusive; further: nearly all actives have a fitted effect of over 55% in size; further: potency means the concentration at half of the fitted maximal effect)
How it was run: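 Viability counter-screen: KeratinoSens reporter cells, DMSO-delivered compounds, 23 h at 37 C, CellTiter-Fluor fluorescence.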

[2] = target: Gonadotropin-releasing hormone receptor (Homo sapiens) (UniProt P30968); assay: Human gonadotropin-releasing hormone receptor (GnRHR) small molecule agonists, calcium flux assay in GnRHR-HEK293 cells (AID 1920063); further: nearly all actives have a fitted effect of over 35% in size
How it was run: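 Tox21-format agonist screen using human GnRHR-expressing HEK293 cells and a fluorescent calcium dye; kinetic 3-min fluorescence reading after compound addition, 15-point concentration series run in triplicate.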

[3] = target: KiSS-1 receptor (Homo sapiens) (UniProt Q969F8); assay: Human kisspeptin (KISS1R) small molecule agonists, calcium flux assay in KISS1R-HEK293 cells (AID 1920064; active means well fitted curve in the direction sought with a large enough effect in the repeat runs; an effect the other way counts as inactive or inconclusive)
How it was run: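 Intracellular calcium mobilization in KISS1R-HEK293 cells was recorded by fluorescence (Ex/Em 480/540) for 3 min following compound addition to cells pre-loaded 1 h with calcium dye.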

[4] = G protein-coupled receptor (GPCR) small molecule agonists, calcium flux assay: HEK293 wild type cell line counter screen (AID 1920065)
How it was run: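 In this agonist-mode screen, ATP is the positive control and DMSO the vehicle. Cells grow 18 h before a 1 h dye incubation at 37 C; signal is taken at Ex/Em 480/540 over 3 min.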

[5] = p53 small molecule agonists, cell-based qHTS assay with human liver microsomes (AID 1963577)
How it was run: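 Compounds act here after metabolic activation: human liver microsomes and NADPH, both at 0.5 mg/mL final, were co-added to p53RE-bla cells. Incubation ran 16 h at 37 C, followed by LiveBLAzer detection.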

[6] = p53 small molecule agonists, cell-based qHTS assay with rat liver microsomes (AID 1963578)
How it was run: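 Read-out is beta-lactamase reporter fluorescence (LiveBLAzer, 2 h, room temperature, dark) in p53RE-bla cells treated 16 h at 37 C with compound, rat liver microsomes and NADPH, both 0.5 mg/mL final.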

[7] = p53 small molecule agonists, cell-based qHTS assay with human liver microsomes: qHTS cell viability counter screen (AID 1963579); further: nearly all actives have a fitted effect of over 45% in size; further: potency means the concentration at half of the fitted maximal effect
How it was run: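 Cells carrying the p53 response-element beta-lactamase reporter are treated for 16 h at 37 C with test compounds in the presence of human liver microsomes and NADPH (both 0.5 mg/mL final); ATP-based CellTiter-Glo luminescence then reports viability.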

[8] = p53 small molecule agonists, cell-based qHTS assay: qHTS cell viability counter screen (AID 1963581); further: nearly all actives have a fitted effect of over 45% in size; further: potency means the concentration at half of the fitted maximal effect
How it was run: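 Compounds are pinned onto HCT-116 p53RE-bla cells and left 16 h at 37 C. Following the reporter FRET read, ATP is quantified by CellTiter-Glo luminescence after 30 min at room temperature.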

[9] = p53 small molecule agonists, cell-based qHTS assay (AID 1963582; active means well fitted activation curve with a large enough effect in the signal ratio in the repeat runs, not every such curve was filed as active; the % refers to the signal ratio)
How it was run: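 Agonist activity was scored from beta-lactamase FRET fluorescence in p53RE-bla cells treated 16 h at 37 C with compounds in DMSO, substrate incubation being 2 h at room temperature.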

[10] = target: 5-hydroxytryptamine receptor 2A (Homo sapiens) (UniProt P28223); assay: 5-hydroxytryptamine receptor 2A (HTR2A) small molecule agonists, cell-based qHTS assay (AID 1963587); further: nearly all actives have a fitted effect of over 30% in size
How it was run: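 HTR2A-CHO cells, plated 18 h at 37 C/5% CO2, dye-loaded 1 h at 37 C; compounds in DMSO added by pin tool (agonist mode). Intracellular calcium flux read as kinetic fluorescence on FDSS over 2 min at 1 s intervals.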

[11] = target: Muscarinic acetylcholine receptor M1 (Homo sapiens) (UniProt P11229); assay: Cholinergic receptor muscarinic 1 (CHRM1) small molecule antagonists, cell-based qHTS assay (AID 1963588); further: nearly all actives have a fitted effect of over 40% in size; further: potency means the concentration at half of the fitted maximal effect
How it was run: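 CHRM1-CHO calcium-flux assay, antagonist mode. Cells were seeded 18 h, dye-loaded 1 h at 37 C and given compound for 5 min at RT, then acetylcholine was added at 50nM. FDSS fluorescence was read 3 min; 15 concentrations, three runs.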

[12] = target: Muscarinic acetylcholine receptor M1 (Homo sapiens) (UniProt P11229); assay: Cholinergic receptor muscarinic 1 (CHRM1) small molecule agonists, cell-based qHTS assay (AID 1963589); further: nearly all actives have a fitted effect of over 35% in size
How it was run: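 Stable CHRM1-CHO cells (human receptor) were incubated 18 h, dye-loaded for 1 h at 37 C and exposed to test compounds for agonist activity, with calcium-dependent fluorescence followed kinetically.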

[13] = cAMP Responsive Elements (CRE) small molecule agonists, cell-based qHTS assay (AID 1963590)
How it was run: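 FRET-based beta-lactamase readout (LiveBLAzer B/G, 2 h RT) quantified CRE activation in HEK 293T CRE-bla cells after 3 h treatment with DMSO-dissolved compounds.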

[14] = target: Beta-2 adrenergic receptor (Homo sapiens) (UniProt P07550); assay: Adrenergic beta2 receptor (ADRB2) small molecule antagonists, cell-based qHTS assay (AID 1963592); further: series mostly up to about 92 µM; nearly all actives have a fitted effect of over 50% in size
How it was run: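 Cells (CHO, stable ADRB2 overexpression) incubated 18-20hr at 37C; compounds added from DMSO; agonist mix (1nM isoproterenol, 100uM IBMX, 25uM Ro-20-1724) added; 0.5hr RT; d2-cAMP and anti-cAMP-cryptate added; 1hr RT; 665/615 nm read.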

[15] = target: D(2) dopamine receptor (Homo sapiens) (UniProt P14416); assay: Dopamine D2 receptor (DRD2) small molecule agonists, cell-based qHTS assay (AID 1963594); further: nearly all actives have a fitted effect of over 35% in size
How it was run: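 HEK293 cells stably expressing DRD2 were cultured 24 h at 37 C, then given Ro20-1724 (0.1 mM final) and compounds for 10 min at room temperature. NKH477 (200nM) was then added for 30 min. cAMP was read by HTRF.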

[16] = target: D(2) dopamine receptor (Homo sapiens) (UniProt P14416); assay: Dopamine D2 receptor (DRD2) small molecule antagonists, cell-based qHTS assay (AID 1963595; active means well fitted inhibition curve with a large enough effect in the signal ratio in the repeat runs, with a control signal flat; the % refers to the signal ratio)
How it was run: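 Stable D2 receptor HEK293 line, 24 h after seeding. Compound preincubated 10 min, then quinpirole (12 nM) with forskolin analogue NKH477 (200 nM), 30 min, room temperature. Detection by time-resolved FRET of cAMP.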

[17] = target: 5-hydroxytryptamine receptor 2A (Homo sapiens) (UniProt P28223); assay: 5-hydroxytryptamine receptor 2A (HTR2A) small molecule antagonists, cell-based qHTS assay (AID 1963586); further: nearly all actives have a fitted effect of over 45% in size; further: potency means the concentration at half of the fitted maximal effect
How it was run: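 Antagonist-mode intracellular calcium assay: DOI (4 nM) added after 5 min compound pre-incubation at room temperature to dye-loaded HTR2A-CHO cells. Fluorescence followed for 3 min, sampled every second.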

[18] = target: Beta-2 adrenergic receptor (Homo sapiens) (UniProt P07550); assay: Adrenergic beta2 receptor (ADRB2) small molecule agonists, cell-based qHTS assay (AID 1963593);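 further: CHO cells stably overexpressing human ADRB2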
How it was run: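 CHO cells stably over-expressing ADRB2 were plated overnight at 37C, then dosed with compounds plus a stimulation mix containing 100uM IBMX and 25uM Ro-20-1724 for 0.5hr at room temperature. cAMP was measured by HTRF competition, 1hr.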

[19] = p53 small molecule agonists, cell-based qHTS assay with rat liver microsomes: qHTS cell viability counter screen (AID 1963580); further: nearly all actives have a fitted effect of over 45% in size
How it was run: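 In HCT-116 cells carrying a p53 response element-bla reporter, compounds were metabolically activated in situ by rat liver microsomes with NADPH over 16 h. Cell ATP content then served as the cytotoxicity measure.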

[20] = cAMP Responsive Elements (CRE) small molecule antagonists, cell-based qHTS assay (AID 1963591; active means well fitted inhibition curve with a large enough effect in the signal ratio in the repeat runs, not every such curve was filed as active; the % refers to the signal ratio; further: potency means the concentration at half of the fitted maximal effect)
How it was run: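 qHTS in CRE-bla HEK 293T cells: compound in DMSO, then 0.25 uM NKH477 (final), 3 h at 37 °C/5% CO2; beta-lactamase FRET read-out after 2 h substrate incubation.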

Measured: Potency

Beta-2 adrenergic receptor (Homo sapiens), sequence (P07550 whole entry, looked up): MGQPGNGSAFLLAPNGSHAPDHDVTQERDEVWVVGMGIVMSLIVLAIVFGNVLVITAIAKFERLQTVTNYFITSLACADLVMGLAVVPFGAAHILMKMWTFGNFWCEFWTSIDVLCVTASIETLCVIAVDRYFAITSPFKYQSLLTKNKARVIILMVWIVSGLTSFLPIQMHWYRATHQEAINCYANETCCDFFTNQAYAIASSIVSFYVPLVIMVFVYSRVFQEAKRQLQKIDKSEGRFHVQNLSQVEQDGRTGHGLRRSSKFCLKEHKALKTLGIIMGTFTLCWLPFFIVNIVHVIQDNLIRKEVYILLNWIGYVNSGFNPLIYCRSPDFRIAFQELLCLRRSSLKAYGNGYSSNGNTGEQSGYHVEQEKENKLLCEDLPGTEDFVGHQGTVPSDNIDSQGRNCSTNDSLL
Gonadotropin-releasing hormone receptor (Homo sapiens), sequence (P30968 whole entry, looked up): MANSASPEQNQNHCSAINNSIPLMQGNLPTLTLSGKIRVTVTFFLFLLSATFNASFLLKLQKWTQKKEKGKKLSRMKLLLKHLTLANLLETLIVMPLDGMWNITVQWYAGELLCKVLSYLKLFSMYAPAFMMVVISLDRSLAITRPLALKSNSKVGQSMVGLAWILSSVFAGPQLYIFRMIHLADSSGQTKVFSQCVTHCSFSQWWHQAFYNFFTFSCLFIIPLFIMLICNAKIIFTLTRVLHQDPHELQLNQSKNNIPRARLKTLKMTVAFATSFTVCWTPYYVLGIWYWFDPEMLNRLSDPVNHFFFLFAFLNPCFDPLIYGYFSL
KiSS-1 receptor (Homo sapiens), sequence (Q969F8 whole entry, looked up): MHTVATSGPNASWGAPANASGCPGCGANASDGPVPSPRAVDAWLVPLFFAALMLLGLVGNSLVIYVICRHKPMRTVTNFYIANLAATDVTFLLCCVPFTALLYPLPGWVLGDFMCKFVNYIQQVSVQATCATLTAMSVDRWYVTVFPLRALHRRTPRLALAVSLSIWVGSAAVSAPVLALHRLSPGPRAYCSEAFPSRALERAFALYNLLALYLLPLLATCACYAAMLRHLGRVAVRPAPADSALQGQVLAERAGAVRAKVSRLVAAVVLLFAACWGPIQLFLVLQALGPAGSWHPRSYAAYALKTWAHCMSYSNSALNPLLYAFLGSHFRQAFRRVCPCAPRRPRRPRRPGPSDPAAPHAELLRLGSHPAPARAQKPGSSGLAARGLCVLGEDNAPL
5-hydroxytryptamine receptor 2A (Homo sapiens), sequence (P28223 whole entry, looked up): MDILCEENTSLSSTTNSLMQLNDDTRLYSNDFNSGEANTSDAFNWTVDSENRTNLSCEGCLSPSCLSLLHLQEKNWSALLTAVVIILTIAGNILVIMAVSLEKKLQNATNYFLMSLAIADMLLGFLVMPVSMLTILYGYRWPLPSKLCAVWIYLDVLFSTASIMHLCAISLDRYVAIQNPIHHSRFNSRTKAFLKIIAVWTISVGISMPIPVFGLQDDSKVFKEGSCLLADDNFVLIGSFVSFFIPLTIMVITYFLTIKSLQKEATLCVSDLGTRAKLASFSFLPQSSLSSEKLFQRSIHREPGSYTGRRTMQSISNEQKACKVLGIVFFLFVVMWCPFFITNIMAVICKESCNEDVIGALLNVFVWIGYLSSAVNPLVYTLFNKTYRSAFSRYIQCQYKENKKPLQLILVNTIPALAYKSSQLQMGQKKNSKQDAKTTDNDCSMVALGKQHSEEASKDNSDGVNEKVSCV
D(2) dopamine receptor (Homo sapiens), sequence (P14416 whole entry, looked up): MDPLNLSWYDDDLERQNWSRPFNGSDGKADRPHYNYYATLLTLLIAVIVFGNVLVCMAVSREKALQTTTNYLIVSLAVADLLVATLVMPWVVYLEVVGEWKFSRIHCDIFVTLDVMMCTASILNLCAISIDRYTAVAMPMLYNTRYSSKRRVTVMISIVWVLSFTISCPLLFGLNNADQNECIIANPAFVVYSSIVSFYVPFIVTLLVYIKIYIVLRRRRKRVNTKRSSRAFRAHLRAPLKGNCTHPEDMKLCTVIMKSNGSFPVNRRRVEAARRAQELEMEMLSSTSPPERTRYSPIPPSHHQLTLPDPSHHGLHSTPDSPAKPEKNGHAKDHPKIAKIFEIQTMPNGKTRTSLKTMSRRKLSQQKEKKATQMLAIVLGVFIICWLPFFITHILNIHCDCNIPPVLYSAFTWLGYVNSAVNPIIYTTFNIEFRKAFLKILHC
Muscarinic acetylcholine receptor M1 (Homo sapiens), sequence (P11229 whole entry, looked up): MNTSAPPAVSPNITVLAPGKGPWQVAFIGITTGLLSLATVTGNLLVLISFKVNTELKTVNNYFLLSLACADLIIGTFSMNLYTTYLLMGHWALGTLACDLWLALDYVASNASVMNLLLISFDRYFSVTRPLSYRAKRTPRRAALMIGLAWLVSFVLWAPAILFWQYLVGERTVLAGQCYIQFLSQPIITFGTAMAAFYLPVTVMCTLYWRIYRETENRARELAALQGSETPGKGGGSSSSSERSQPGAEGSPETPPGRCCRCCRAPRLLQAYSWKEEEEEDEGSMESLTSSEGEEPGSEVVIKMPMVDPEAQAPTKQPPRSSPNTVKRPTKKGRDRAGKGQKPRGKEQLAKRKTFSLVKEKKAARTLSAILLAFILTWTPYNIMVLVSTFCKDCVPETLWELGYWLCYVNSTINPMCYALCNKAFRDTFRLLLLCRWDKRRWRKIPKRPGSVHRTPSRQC

O=C(Oc1ccccc1)Oc1ccccc1
inactive: [1] | [2] | [3] | [4] | [5] | [6] | [7] | [8] | [9] | [10] | [11] | [12] | [13] | [14] | [15] | [16]

CCc1ccc2c(c1)C(=O)c1ccccc1C2=O
inactive: [1] | [2] | [3] | [4] | [5] | [6] | [7] | [8] | [9] | [17] | [11] | [12] | [14] | [18] | [15] | [16]

Nc1ccccn1
active: [17] 0.0318 µM
inactive: [1] | [2] | [3] | [4] | [5] | [6] | [19] | [8] | [9] | [10] | [11] | [12] | [13] | [14] | [15] | [16]

CCCCCOC(=O)CCCCC
inactive: [1] | [2] | [3] | [4] | [5] | [6] | [19] | [8] | [9] | [17] | [10] | [11] | [12] | [13] | [20] | [18] | [15] | [16]

COc1ccc(C2CNC(=O)C2)cc1OC1CCCC1 (centres undefined)
inactive: [1] | [2] | [3] | [4] | [5] | [6] | [19] | [8] | [9] | [17] | [10] | [11] | [12] | [13] | [20] | [14] | [18] | [15] | [16]

CCCCCCCCCCCCCCCC(=O)OC/C=C(C)/C=C/C=C(C)/C=C/C1=C(C)CCCC1(C)C
inactive: [1] | [2] | [3] | [4] | [5] | [6] | [19] | [8] | [17] | [10] | [11] | [12] | [13] | [20] | [14] | [15] | [16]

CN(C)Cc1cc(C(C)(C)C)c(O)c(C(C)(C)C)c1
inactive: [1] | [2] | [3] | [4] | [5] | [6] | [7] | [9] | [10] | [11] | [12] | [13] | [20] | [15] | [16]
active: [17] 3.75 µM

Oc1ccc(C2(c3ccc(O)cc3)CC3CC2C2CCCC32)cc1 (centres undefined)
active: [1] 29.4 µM | [7] 17.5 µM | [8] 34.9 µM | [20] 65.9 µM
inactive: [2] | [3] | [4] | [5] | [6] | [11] | [12] | [14] | [18] | [15]

CCN(CC)CCNC(=O)c1c(C)[nH]c(/C=C2\C(=O)Nc3ccc(F)cc32)c1C
active: [1] 29.8 µM
inactive: [2] | [3] | [4] | [5] | [6] | [7] | [8] | [9] | [10] | [12] | [13]

COC(C)CCO (centres undefined)
inactive: [1] | [2] | [3] | [4] | [5] | [6] | [19] | [8] | [9] | [17] | [10] | [11] | [12] | [13] | [20] | [18] | [15] | [16]

c1ccc(-c2nc3ccccc3[nH]2)cc1
inactive: [1] | [2] | [3] | [4] | [5] | [6] | [7] | [9] | [17] | [10] | [11] | [12] | [13] | [20] | [14] | [15] | [16]

Nc1cccc([N+](=O)[O-])c1
inactive: [1] | [2] | [3] | [4] | [5] | [6] | [19] | [8] | [9] | [17] | [20] | [14] | [18] | [15] | [16]
active: [11] 0.13 µM

CN(C)c1ccc(C=O)cc1
inactive: [1] | [2] | [3] | [4] | [5] | [6] | [7] | [9] | [10] | [11] | [12] | [13] | [20] | [14] | [18] | [15] | [16]

CCCOC(=O)c1c(Cl)c(Cl)c(Cl)c(Cl)c1C(=O)OCCC
inactive: [1] | [2] | [3] | [4] | [5] | [6] | [19] | [8] | [17] | [10] | [11] | [12] | [13] | [20] | [14] | [15] | [16]

O=C(O)C(=O)Cc1ccccc1
inactive: [1] | [2] | [3] | [4] | [5] | [6] | [19] | [8] | [9] | [17] | [10] | [11] | [12] | [13] | [20] | [14] | [18] | [15] | [16]
